# Data as given in PubChem BioAssay.
# Results filed as inconclusive are left out. The source made the active and inactive calls. Rule as the data show it, unless noted: active = inhibition above about 80%; inactive = the rest.
# Tests used:
# [1] = viability loss in pontine glioma line – cell-based, SU-DIPG-XIII, MIPE4.0, CellTiter-Glo, qHTS, dose response (AID 1347061; cut-off not given, nearly all actives have AC50 up to about 37 µM;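 also: cells exposed to compound for 48 hours before readout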); conditions: CellTiter-Glo ATP luminescence
# [2] = viability loss in pontine glioma line – cell-based, JHH-DIPG-1, MIPE4.0, CellTiter-Glo, qHTS, dose response (AID 1347062; cut-off not given, nearly all actives have AC50 up to about 27 µM); conditions: JHH-DIPG-1 viability, CellTiter-Glo ATP luminescence
# [3] = viability loss in pontine glioma line – cell-based, SU-DIPG-IV, MIPE4.0, CellTiter-Glo, qHTS, dose response (AID 1347063; cut-off not given, nearly all actives have AC50 up to about 30 µM;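 also: compound exposure lasted 48 hours before the viability readout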); conditions: CellTiter-Glo ATP luminescence
# [4] = growth inhibition of DIPG cells – cell-based, MIPE4.0 library, CellTiter-Glo luminescence, qHTS (AID 1347066; cut-off not given, nearly all actives have AC50 up to about 30 µM;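 also: cells exposed to compound for 48 hours before readout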); conditions: SU-DIPG-VI viability, CellTiter-Glo ATP luminescence
# [5] = growth inhibition, single agent or in combination, cell-based, chromothripsis tumors, cisplatin or BGB combos (AID 1671449); conditions: LFS_MB_P medulloblastoma cells;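 also: cells exposed for 96 hours; 0% = vehicle DMSO and 100% = killing by high DMSO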
# [6] = growth inhibition, single agent and combos, cell-based, chromothripsis tumors, cisplatin or BGB combos (AID 1671450); conditions: HDN33 neuroblastoma cells, stronger effect = higher value;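 also: cells exposed to compound for four days; 0% = vehicle DMSO and 100% = cell killing by high DMSO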
# [7] = growth inhibition, single agents and combos, ICB984, cell-based, cisplatin or BGB combos, synergistic combos for chromothripsis tumors (AID 1671451; call rule not given here;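 also: cells exposed for 96 hours before readout; 0% = vehicle DMSO and 100% = killing by high DMSO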); conditions: ICB984 medulloblastoma cells, drug combinations, stronger effect = higher value
# [8] = growth inhibition, single agents and combos, LFS_MB_1R, cell-based, cisplatin or BGB combos, synergistic combos for chromothripsis tumors (AID 1671452); conditions: LFS_MB_1R medulloblastoma cells, stronger effect = higher value;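 also: cells exposed for 96 hours before readout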
# [9] = growth inhibition, single agents and combos, HTB85, cell-based, BGB or cisplatin IC20 combos, synergistic combos for chromothripsis tumors (AID 1671453); conditions: HTB85 osteosarcoma cells, drug combinations, stronger effect = higher value;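 also: cells exposed for 96 hours before readout; 0% = vehicle DMSO and 100% = high DMSO killing control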
# [10] = growth inhibition, single agents and combos, CRL2098, cell-based, BGB or cisplatin IC20 combos, synergistic combos for chromothripsis tumors (AID 1671454); conditions: CRL2098 osteosarcoma cells, drug combinations, stronger effect = higher value;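 also: cells exposed for 96 h before readout; 0% = vehicle DMSO and 100% = killing by high DMSO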
# [11] = growth inhibition, single agents and combos, HD-MB03, cell-based, BGB or cisplatin IC20 combos, synergistic combos for chromothripsis tumors (AID 1671455; in the data active = inhibition above about 83%;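 also: 0% = vehicle DMSO and 100% = high DMSO as cytotoxic control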); conditions: HD-MB03 medulloblastoma cells, stronger effect = higher value
# [12] = growth inhibition, single agents and combos, UWB1.289, cell-based, BGB or cisplatin combos, synergistic combos for chromothripsis tumors (AID 1671456); conditions: UWB1.289 ovarian carcinoma cells, stronger effect = higher value;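 also: cells exposed to compound for four days; 0% = vehicle DMSO and 100% = killing by high DMSO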
# [13] = growth inhibition, single agents and combos, LFS_MB_2R, cell-based, cisplatin combos, synergistic combos for chromothripsis tumors (AID 1671457); conditions: LFS_MB_2R medulloblastoma cells, stronger effect = higher value;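 also: cells exposed to compound for four days before readout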
# [14] = growth inhibition, MDA-MB-436, cell-based, BGB or cisplatin combos, synergistic combos for chromothripsis tumors (AID 1671458; call rule not given here;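 also: cells exposed for 96 hours; 0% = vehicle DMSO and 100% = killing by high DMSO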); conditions: MDA-MB-436 breast carcinoma growth inhibition, drug combinations, stronger effect = higher value
# [15] = UWB1.289_BRCA1 ovarian cancer growth, cell-based, BGB or cisplatin combinations (AID 1671459); conditions: UWB1.289 BRCA1 ovarian carcinoma, drug combinations, stronger effect = higher value
# [16] = drug combination toxicity in non-malignant astrocytes – cell-based, BGB or cisplatin IC20 combos, cytotoxicity control for chromothriptic childhood tumor combination screen (AID 1671460); conditions: Human astrocytes, viability inhibition, drug combinations, at 0.5 µM, stronger effect = higher value;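 also: cells exposed to compounds for 96 hours before viability readout; 0% = vehicle and 100% = killing control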
# [17] = BT084 cell growth, single and combined drugs, ICGC_MB145, cisplatin and BGB IC40 combos (AID 1671461); conditions: BT084 medulloblastoma cells, drug combinations, stronger effect = higher value;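 also: cells exposed to drugs for 96 hours; 0% = vehicle DMSO and 100% = high DMSO full killing control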
# [18] = RCMB18 cell growth, single agent and combined, cisplatin and BGB IC40 combos (AID 1671462); conditions: RCMB18 medulloblastoma cells, stronger effect = higher value;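 also: cells exposed to compound for four days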
# [19] = CRL1545 cell growth, single agent and combined, cisplatin and BGB IC20 combos (AID 1671464); conditions: CRL1545 osteosarcoma cells, stronger effect = higher value;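 also: cells exposed to compound for 96 hours before readout; 0% = vehicle DMSO and 100% = high DMSO killing control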
# [20] = measured here: combination with BGB IC40, at 0.05 µM
# [21] = measured here: with BGB IC20 combination, at 0.5 µM
# [22] = measured here: with cisplatin IC20 combination, at 0.5 µM
# [23] = measured here: combination with cisplatin, at 0.5 µM
# [24] = measured here: combination with cisplatin, at 5 µM
smiles,measurement,setting,value
O=C1CCC[C@@H]2[C@H]3CCCN4CCC[C@@H](CN12)[C@@H]34,outcome,[1],inactive
same,outcome,[2],inactive
same,outcome,[3],inactive
same,outcome,[4],inactive
same,inhibition,"[5]; at 0.5 µM, stronger effect = higher value",-20.9% (inactive)
same,inhibition,"[5]; measured here: combination with BGB IC20, at 0.005 µM",-26.5%
same,inhibition,"[5]; measured here: combination with BGB IC40, at 0.005 µM",-23%
same,inhibition,[5]; [20],-17%
same,inhibition,"[5]; measured here: combination with cisplatin, at 0.5 µM, stronger effect = higher value",-27.3%
same,inhibition,"[5]; measured here: combination with cisplatin, at 5 µM, stronger effect = higher value",64.5%
same,inhibition,"[6]; BGB combo, at 5 µM",59.7%
same,inhibition,[6]; at 0.5 µM,6.84% (inactive)
same,inhibition,"[6]; cisplatin combo, at 5 µM",52.4%
same,inhibition,[6]; [21],-9.69%
same,inhibition,[6]; [22],11.1%
same,inhibition,"[6]; single agent, at 5 µM",48.2%
same,inhibition,"[7]; BGB IC20 combo, at 0.005 µM",5.19%
same,inhibition,"[7]; BGB IC40 combo, at 0.005 µM",0.771%
same,inhibition,"[7]; BGB IC40 combo, at 0.05 µM",63.2%
same,inhibition,[7]; at 0.5 µM,-0.41% (inactive)
same,inhibition,"[7]; cisplatin combo, at 0.05 µM",61.6%
same,inhibition,"[7]; cisplatin combo, at 0.5 µM",2.95%
same,inhibition,"[7]; cisplatin combo, at 5 µM",-10%
same,inhibition,"[7]; measured here: 5 uM single agent, at 5 µM",1.92%
same,inhibition,[8]; at 0.5 µM,12.9% (inactive)
same,inhibition,[8]; [20],-3.79%
same,inhibition,[8]; [23],12.5%
same,inhibition,[8]; [24],79.4%
same,inhibition,[9]; at 0.5 µM,0.28% (inactive)
same,inhibition,"[9]; measured here: with BGB IC20, at 0.5 µM",0.562%
same,inhibition,"[9]; measured here: with BGB IC20, at 5 µM",39.5%
same,inhibition,"[9]; measured here: with cisplatin IC20, at 0.5 µM",-4.39%
same,inhibition,"[9]; measured here: with cisplatin IC20, at 5 µM",33.8%
same,inhibition,"[9]; single agent, at 5 µM",15.4%
same,inhibition,[10]; at 0.5 µM,11.9% (inactive)
same,inhibition,"[10]; measured here: combination with BGB at IC20, at 0.5 µM",-8.11%
same,inhibition,"[10]; measured here: combination with cisplatin at IC20, at 0.5 µM",39.2%
same,inhibition,[11]; at 0.5 µM,2.42% (inactive)
same,inhibition,"[11]; measured here: combo with BGB at IC20, at 0.5 µM",3.91%
same,inhibition,"[11]; measured here: combo with cisplatin at IC20, at 0.5 µM",-1.67%
same,inhibition,[12]; at 0.5 µM,2.22% (inactive)
same,inhibition,"[12]; measured here: inhibition with BGB combination, at 0.05 µM",4.13%
same,inhibition,"[12]; measured here: inhibition with cisplatin combination, at 0.05 µM",1.55%
same,inhibition,[13]; at 0.5 µM,0.58% (inactive)
same,inhibition,[13]; [23],8.66%
same,inhibition,[13]; [24],60.9%
same,inhibition,[14]; at 0.5 µM,-3.03% (inactive)
same,inhibition,"[14]; measured here: BGB combination, at 0.5 µM",-5.75%
same,inhibition,"[14]; measured here: BGB combination, at 5 µM",1.19%
same,inhibition,"[14]; measured here: cisplatin combination, at 0.5 µM",-10.4%
same,inhibition,"[14]; measured here: cisplatin combination, at 5 µM",1.01%
same,inhibition,"[15]; BGB combination, concentration series, at 5 µM",24%
same,inhibition,[15]; at 0.5 µM,2.45% (inactive)
same,inhibition,"[15]; cisplatin combination, concentration series, at 5 µM",16.1%
same,inhibition,[16],2.72% (inactive)
same,inhibition,[16]; measured here: combo with BGB IC20,3.13%
same,inhibition,[16]; measured here: combo with cisplatin IC20,4.87%
same,inhibition,[17]; at 0.5 µM,3.62% (inactive)
same,inhibition,"[17]; cisplatin combination, at 0.5 µM",3.61%
same,inhibition,"[17]; cisplatin combination, at 5 µM",62.6%
same,inhibition,"[17]; measured here: BGB IC40 combination 0.05 uM, at 0.05 µM",-11%
same,inhibition,"[17]; single agent, at 5 µM",75.7%
same,inhibition,[18]; at 0.5 µM,-5.51% (inactive)
same,inhibition,"[18]; cisplatin combo, at 5 µM",33.7%
same,inhibition,"[18]; measured here: BGB IC40 combination, at 0.05 µM",-15.6%
same,inhibition,[18]; [23],-27.9%
same,inhibition,"[18]; single agent, at 5 µM",31.3%
same,inhibition,[19]; at 0.5 µM,8.42% (inactive)
same,inhibition,[19]; [21],-16.4%
same,inhibition,[19]; [22],19.6%
same,inhibition,"[19]; single agent, at 0.05 µM",-32.9%
same,inhibition,"[19]; single agent, at 5 µM",-58%
